Experimental data taken from PubChem BioAssay AID1851 (National Center for Advancing Translational Sciences (NCATS), 2009).
About 5,700 (36%) of roughly 16,000 compounds were called active. Another 24% or so got no clear call; they are omitted. This is one part of the list. Unmarked numbers belong to inactive results. The call rests on the fitted dose curve; in most records, active means well fitted curve in the direction sought with a large enough effect; inconclusive means small, poorly fitted or top-dose-only effect, or effect the other way; inactive means no such curve, though single readings can be large or run the other way.

Biological target: Cytochrome P450 1A2 (Homo sapiens) (UniProt P05177)
Test: Cytochrome panel assay with activity outcomes
Conditions: recombinant CYP, pro-luciferin dealkylation, luminescence, p450-cyp1a2; series mostly up to 57.1 µM; activity, negative = inhibition: at the top concentration
On the % scale 0 is the no-effect control and ±100 the full control effect.

Sequence of Cytochrome P450 1A2 (Homo sapiens) (P05177 whole entry, looked up): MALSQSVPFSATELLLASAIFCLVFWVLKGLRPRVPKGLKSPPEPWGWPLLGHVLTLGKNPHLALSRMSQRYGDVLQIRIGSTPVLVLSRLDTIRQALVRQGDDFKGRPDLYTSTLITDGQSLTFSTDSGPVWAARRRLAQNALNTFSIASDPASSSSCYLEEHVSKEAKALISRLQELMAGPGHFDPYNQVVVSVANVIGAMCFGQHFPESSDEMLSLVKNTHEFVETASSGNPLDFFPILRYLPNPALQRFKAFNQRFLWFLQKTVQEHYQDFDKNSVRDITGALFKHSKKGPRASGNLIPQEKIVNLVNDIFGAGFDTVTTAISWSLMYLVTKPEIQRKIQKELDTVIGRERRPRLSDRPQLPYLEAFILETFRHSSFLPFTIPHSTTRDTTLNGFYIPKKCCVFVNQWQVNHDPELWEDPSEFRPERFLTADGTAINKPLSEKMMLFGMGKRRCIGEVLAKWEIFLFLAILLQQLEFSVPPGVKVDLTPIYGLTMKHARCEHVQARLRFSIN

Q: CCC[C@@H]1CC2=CC(=O)CC[C@]2(C)[C@@H]2CC[C@@]3(C)[C@H](CC[C@]3(O)CCC(=O)O)[C@H]12 was tested. Which “activity, negative = inhibition” value did it give?
A: The value was -1.14%.

Q: N[C@@H](CP(=O)(O)O)C(=O)O was tested. Which activity, negative = inhibition did it give?
A: Its activity, negative = inhibition is -12.6% [at 11.4 µM].

Q: How did the “activity, negative = inhibition” value turn out when C/C(=C\C=C/[C@@H](C)C(=O)O)[C@H]1CN[C@H](C(=O)O)[C@@H]1CC(=O)O was run?
A: The value was -14.8%.

Q: c1csc(CN2CCC3(CCNCC3)CC2)n1 was tested. Which “activity, negative = inhibition” value did it give?
A: Its value is 2.27%.

Q: For c1cnc(N2CCC3(CCNCC3)CC2)nc1, which “activity, negative = inhibition” value is on record?
A: Its value is 2.02%.

Q: How did the AC50 turn out when O=C(c1ccccc1F)c1cn(Cc2ccccc2)c2ccccc12 was run?
A: Its AC50 is 7.08 µM (active).

Q: How did the “activity, negative = inhibition” value turn out when C[C@H](N)Cc1c[nH]c2ccc(O)cc12 was run?
A: Its value is -15.7%.

Q: O=C(Oc1ccccc1)N1CCC2(CCCN(Cc3nccs3)C2)CC1 was tested. Which “activity, negative = inhibition” value did it give?
A: The value was 1.1%.

Q: With N[C@H](Cn1ccc(=O)[nH]c1=O)C(=O)O as the molecule, how does the “activity, negative = inhibition” value read?
A: Its value is -3.21%.

Q: For COc1cc(C=C(C#N)C#N)cc(O)c1O, which AC50 is on record?
A: The AC50 was 12.6 µM (active).

Q: For C[C@]1(O)CC[C@H]2[C@@H]3[C@@H](O)CC4=CC(=O)CC[C@@]4(C)[C@H]3CC[C@]21C, which “activity, negative = inhibition” value is on record?
A: The value was 1.44% [at 2.29 µM].

Q: Cc1ccc(N2C(=O)/C(=C/c3ccc(CN(CCC#N)S(C)(=O)=O)o3)C(=O)NC2=S)cc1C was tested. Which “activity, negative = inhibition” value did it give?
A: Its value is -25.3%.

Q: For O=C(Nc1ccccc1)N1CCC2(CC1)CCN(C(=O)Oc1ccccc1)CC2, which “activity, negative = inhibition” value is on record?
A: The value was -16.7%.

Q: Clc1cnc(Oc2ccc(Oc3ncc(Cl)cc3Cl)cc2)c(Cl)c1 was tested. Which “activity, negative = inhibition” value did it give?
A: The value was -12.7%.

Q: With C=C(C)[C@H]1CN[C@H](C(=O)O)[C@@H]1CC(=O)O as the molecule, how does the “activity, negative = inhibition” value read?
A: The value was 6.18%.

Q: With CCCCN1C(=O)C(C2c3ccccc3C(=O)N2Cc2ccccc2)C(=O)NC1=S (stereo not given) as the molecule, how does the AC50 read?
A: Its AC50 is 12.6 µM (active).

Q: With Cc1ncc([N+](=O)[O-])n1CCN=[N+]=[N-] as the molecule, how does the activity, negative = inhibition read?
A: Its activity, negative = inhibition is -9.71% [at 11.4 µM].

Q: Which “activity, negative = inhibition” value does the source give for O=C(Nc1cccc(F)c1)N1CC2(CCNCC2)C1 here?
A: The value was -5.1%.

Q: For C[As+](C)(c1ccc(Br)c([N+](=O)[O-])c1)c1ccc(Br)c([N+](=O)[O-])c1.O=[N+]([O-])O, which activity, negative = inhibition is on record?
A: The activity, negative = inhibition was -12.7% [at 11.4 µM].

Q: With CCCn1c(C)c(C(=O)c2cccc3ccccc23)c2ccccc21 as the molecule, how does the AC50 read?
A: The AC50 was 2 µM (active).

Q: How did the “activity, negative = inhibition” value turn out when NC(N)=NS(=O)(=O)c1ccc(N)cc1 was run?
A: The value was 1.99% [at 25.6 µM].

Q: For CCN(CC)c1ccc(/C=C2/C(=O)NC(=O)N(CC3CCCO3)C2=O)cc1 (stereo not given), which AC50 is on record?
A: The AC50 was 12.6 µM (active).

Q: How did the “activity, negative = inhibition” value turn out when COC(=O)CN1CN(c2ccccc2)C2(CCN(Cc3ccc4ccccc4c3)CC2)C1=O was run?
A: The value was -20%.

Q: How did the activity, negative = inhibition turn out when C=C(C)c1ccccc1 (tested in a mixture with another compound) was run?
A: Its activity, negative = inhibition is -19.6% [at 2.29 µM].

Q: Which activity, negative = inhibition does the source give for CC(=O)O[C@H]1CC[C@@]2(C)[C@@H](CC[C@H]3[C@H]2CC(=O)[C@@]2(C)[C@@H]3C[C@H]3CC(C)=CC(=O)[C@H]32)C1 here?
A: The activity, negative = inhibition was -8.97% [at 2.29 µM].
